Inconclusive results are not listed. Activity calls are given as the source filed them. The calls were made as follows: active = hit-call score of the fitted dose curve at least 0.9, where 1 is the maximum; inconclusive = response in the unintended direction; inactive = score below 0.9.
System: not listed separately
Assay: NVS_IC_rCaDHPRCh_L: NovaScreen (NVS) Ion Channel Assay for rat Calcium Channel, Type L, Dihydropyridine Site (CaDHPRCh_L) (AID 2283320)
Method: NVS_IC_rCaDHPRCh_L is a biochemical, single-readout assay that uses extracted gene-proteins from Rat cortical membranes in a tissue-based cell-free assay. Measurements were taken 1 hour after chemical dosing in a 48-well plate.NVS_IC_rCaDHPRCh_L is one of one assay component(s) measured or calculated from the NVS_IC_rCaDHPRCh_L assay. It is designed to make measurements of radioligand binding, a form of binding reporter, as detected with scintillation counting signals by Filter-based radiodetection technology.Data from the assay component NVS_IC_rCaDHPRCh_L was analyzed into 1 assay endpoint. This assay endpoint, NVS_IC_rCaDHPRCh_L, was analyzed in the positive analysis fitting direction relative to DMSO as the negative control and baseline of activity. Using a type of binding reporter, loss-of-signal activity can be used to understand changes in the binding as they relate to the gene Cacna1a. Furthermore, this assay endpoint can be referred to as a primary readout, because the performed assay has only produced 1 assay endpoint. To generalize the intended target to other relatable targets, this assay endpoint is annotated to the ion channel intended target family, where the subfamily is calcium channel.
(§1) Binding assays used specific radioligands (tritiated, iodinated) with non-radioactive competitive displacement ligands in agonist or antagonist protocols (as indicated) and various reference compounds and inhibitors to titrate specific binding to receptors and transporters. Most enzyme assays (CYPs, kinases, phosphatases, proteases, HDACs) used recombinant protein and specific substrates (fluorescence mostly, some colorimetric and radioactive) and inhibitors, followed by a biochemical separation of substrate and product. All assays for the biochemical HTS were initially run in duplicate at a single concentration (10 uM for CYP450 assays and 25 uM for all others). Assay-chemical combinations meeting a pre-defined threshold (e.g., 30% inhibition and other criteria defined below) were then run in singleton concentration-response format with maximum concentration of 20 uM for CYPs and 50 uM for all others. Each assay was run with positive and negative controls, and concurrent controls on every plate. The follow-up (secondary) screen tested active chemical-pairs in concentration series, as well as a few additional assays not tested in the primary screen, some selected negative inactives, and several cases re-run in the concentration series for confirmatory purposes.

Structure (SMILES) | outcome | AC50
CO/N=C(/C1=NOCCO1)c1ccccc1Oc1ncnc(Oc2ccccc2Cl)c1F | inactive | 
COC(=O)c1c(C(F)F)nc(C(F)(F)F)c(C2=NCCS2)c1CC(C)C | inactive | 
CCCCOCN(C(=O)CCl)c1c(CC)cccc1CC |  | 9.86 µM (active)

Target: bovine Gamma-Aminobutyric Acid Type A Receptor BDZ, alpha 1 site (GABARa1), GABRA1 (gene 780973) (UniProt P08219)
Sequence (P08219 whole entry, looked up): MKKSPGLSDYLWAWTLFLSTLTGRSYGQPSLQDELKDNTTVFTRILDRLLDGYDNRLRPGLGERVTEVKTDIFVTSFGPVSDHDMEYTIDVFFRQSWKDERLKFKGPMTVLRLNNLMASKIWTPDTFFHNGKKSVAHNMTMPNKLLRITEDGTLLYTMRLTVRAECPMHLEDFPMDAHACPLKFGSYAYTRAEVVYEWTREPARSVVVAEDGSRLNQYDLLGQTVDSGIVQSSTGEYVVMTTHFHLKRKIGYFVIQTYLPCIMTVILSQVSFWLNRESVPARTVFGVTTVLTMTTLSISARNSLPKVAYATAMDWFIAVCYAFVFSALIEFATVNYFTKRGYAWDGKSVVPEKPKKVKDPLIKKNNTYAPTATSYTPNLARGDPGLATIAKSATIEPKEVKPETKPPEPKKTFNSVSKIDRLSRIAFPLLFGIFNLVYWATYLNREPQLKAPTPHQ
Assay: NVS_LGIC_bGABARa1: NovaScreen (NVS) Ligand-Gated Ion Channel Assay for bovine Gamma-Aminobutyric Acid Type A Receptor BDZ, alpha 1 site (GABARa1) (AID 2283321)
Method: NVS_LGIC_bGABARa1 is a biochemical, single-readout assay that uses extracted gene-proteins from Bovine cortical membranes in a tissue-based cell-free assay. Measurements were taken 0.75 hour after chemical dosing in a 48-well plate.NVS_LGIC_bGABARa1 is one of one assay component(s) measured or calculated from the NVS_LGIC_bGABARa1 assay. It is designed to make measurements of radioligand binding, a form of binding reporter, as detected with scintillation counting signals by Filter-based radiodetection technology.Data from the assay component NVS_LGIC_bGABARa1 was analyzed into 1 assay endpoint. This assay endpoint, NVS_LGIC_bGABARa1, was analyzed in the positive analysis fitting direction relative to DMSO as the negative control and baseline of activity. Using a type of binding reporter, loss-of-signal activity can be used to understand changes in the binding as they relate to the gene GABRA1. Furthermore, this assay endpoint can be referred to as a primary readout, because the performed assay has only produced 1 assay endpoint. To generalize the intended target to other relatable targets, this assay endpoint is annotated to the ion channel intended target family, where the subfamily is ligand-gated ion channel.
as §1

Structure (SMILES) | outcome
CS(=O)(=O)c1cc(C(F)(F)F)ccc1C(=O)c1cnoc1C1CC1 | inactive
CC1(C)C(C(=O)OC(C#N)c2cccc(Oc3ccccc3)c2)C1(C)C (configuration not stated) | inactive
Nc1c(Cl)c(F)nc(OCC(=O)O)c1Cl | inactive

Target: Sodium channel protein type 1 subunit alpha (Rattus norvegicus) (UniProt P04774)
Assay: NVS_IC_rNaCh_site2: NovaScreen (NVS) Ion Channel Assay for rat Sodium Channel, Site 2 (NaCh) (AID 2283322);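 also: hit means loss of radioligand binding signal relative to DMSO so AC50 marks displacement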
Procedure, shortened: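 Initial duplicate single-point testing at 25 uM, followed by concentration-response runs for actives. Binding of radioligand to rat forebrain membranes quantified after 1 h via filter-based radiodetection.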

Structure (SMILES) | outcome | AC50
CCNC(=O)NC(=O)C(C#N)=NOC | inactive | 
CC(C)C1(C)N=C(c2ncccc2C(=O)O)NC1=O (configuration not stated) | inactive | 
N#Cc1c(Cl)cccc1Cl |  | 38.2 µM (active)
CC(C)(C)C(=O)C(Oc1ccc(Cl)cc1)n1cncn1 (configuration not stated) | inactive | 

Target: rat Glutamate, AMPA Site (AMPA), Gria1 (gene 50592) (UniProt P19490)
Sequence (P19490 whole entry, looked up): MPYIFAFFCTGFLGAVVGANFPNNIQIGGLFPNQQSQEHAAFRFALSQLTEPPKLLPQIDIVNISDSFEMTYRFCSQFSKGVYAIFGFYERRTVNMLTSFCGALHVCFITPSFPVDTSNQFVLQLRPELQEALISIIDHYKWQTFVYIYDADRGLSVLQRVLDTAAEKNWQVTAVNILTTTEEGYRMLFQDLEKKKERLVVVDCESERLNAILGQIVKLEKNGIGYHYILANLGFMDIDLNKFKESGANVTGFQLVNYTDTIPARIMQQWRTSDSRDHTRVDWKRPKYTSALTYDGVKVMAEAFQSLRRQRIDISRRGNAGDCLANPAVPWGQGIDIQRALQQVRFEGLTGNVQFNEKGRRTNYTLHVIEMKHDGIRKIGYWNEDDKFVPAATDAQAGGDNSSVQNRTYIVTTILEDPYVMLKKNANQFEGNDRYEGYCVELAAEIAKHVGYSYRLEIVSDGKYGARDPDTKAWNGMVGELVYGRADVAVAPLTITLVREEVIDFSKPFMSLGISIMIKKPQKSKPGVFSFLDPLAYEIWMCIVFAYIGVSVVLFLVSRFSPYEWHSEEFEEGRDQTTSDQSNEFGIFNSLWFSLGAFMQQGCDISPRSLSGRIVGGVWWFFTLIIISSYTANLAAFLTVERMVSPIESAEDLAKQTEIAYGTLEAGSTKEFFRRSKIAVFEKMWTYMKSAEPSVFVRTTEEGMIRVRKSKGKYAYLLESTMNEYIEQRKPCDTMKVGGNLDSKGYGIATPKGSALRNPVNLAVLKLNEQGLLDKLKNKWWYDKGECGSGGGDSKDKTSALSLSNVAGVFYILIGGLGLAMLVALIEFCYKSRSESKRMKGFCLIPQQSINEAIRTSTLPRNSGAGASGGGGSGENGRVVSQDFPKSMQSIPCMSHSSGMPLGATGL
Assay: NVS_LGIC_rAMPA: NovaScreen (NVS) Ligand-Gated Ion Channel Assay for rat Glutamate, AMPA Site (AMPA) (AID 2283324)
Procedure, shortened: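 Screening at 25 uM in duplicate preceded concentration series reaching 50 uM for qualifying compounds. Radioligand displacement on rat forebrain membranes, 1 h, filter-based scintillation readout; reduced binding relative to DMSO.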

Structure (SMILES) | outcome
CCNC(=O)NC(=O)C(C#N)=NOC | inactive
C=C(C)CN(CC)c1c([N+](=O)[O-])cc(C(F)(F)F)cc1[N+](=O)[O-] | inactive
CN=C=S | inactive

Target: human Serotonin, 5-Hydroxytryptamine Receptor 3 (5HT3), HTR3A (gene 3359) (UniProt P46098)
Sequence (P46098 whole entry, looked up): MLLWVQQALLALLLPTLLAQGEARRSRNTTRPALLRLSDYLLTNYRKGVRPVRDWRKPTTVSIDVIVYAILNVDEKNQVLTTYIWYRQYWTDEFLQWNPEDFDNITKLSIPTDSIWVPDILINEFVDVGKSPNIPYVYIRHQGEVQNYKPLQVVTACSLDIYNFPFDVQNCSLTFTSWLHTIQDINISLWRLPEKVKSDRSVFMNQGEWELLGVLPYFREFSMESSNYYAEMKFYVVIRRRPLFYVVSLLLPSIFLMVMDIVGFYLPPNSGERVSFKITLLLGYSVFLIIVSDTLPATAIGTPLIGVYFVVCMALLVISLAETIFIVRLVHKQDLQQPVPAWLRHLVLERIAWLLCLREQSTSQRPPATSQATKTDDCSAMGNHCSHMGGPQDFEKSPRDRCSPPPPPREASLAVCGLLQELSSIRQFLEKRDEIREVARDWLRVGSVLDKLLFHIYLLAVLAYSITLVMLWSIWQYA
Assay: NVS_LGIC_h5HT3: NovaScreen (NVS) Ligand-Gated Ion Channel Assay for human Serotonin, 5-Hydroxytryptamine Receptor 3 (5HT3) (AID 2283325)
Procedure, shortened: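 Initially tested at 25 uM in duplicate, then up to 50 uM in concentration-response for actives, compounds competed with a radioligand for HEK293-derived human 5-HT3 receptor. Bound counts were measured by filtration and scintillation at 1 h; loss of signal versus DMSO.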

Structure (SMILES) | outcome
CS(=O)(=O)c1cc(C(F)(F)F)ccc1C(=O)c1cnoc1C1CC1 | inactive
CC1(C)C(C(=O)OC(C#N)c2cccc(Oc3ccccc3)c2)C1(C)C (configuration not stated) | inactive
Cc1c(COC(=O)[C@@H]2[C@H](/C=C(\Cl)C(F)(F)F)C2(C)C)cccc1-c1ccccc1 | inactive
CC1(C)CCC(=Cc2ccc(Cl)cc2)C1(O)Cn1cncn1 (configuration not stated) | inactive

Target: rat Thyrotropin Releasing Hormone Receptor (TRH), Trhr (gene 25570) (UniProt Q01717)
Sequence (Q01717 whole entry, looked up): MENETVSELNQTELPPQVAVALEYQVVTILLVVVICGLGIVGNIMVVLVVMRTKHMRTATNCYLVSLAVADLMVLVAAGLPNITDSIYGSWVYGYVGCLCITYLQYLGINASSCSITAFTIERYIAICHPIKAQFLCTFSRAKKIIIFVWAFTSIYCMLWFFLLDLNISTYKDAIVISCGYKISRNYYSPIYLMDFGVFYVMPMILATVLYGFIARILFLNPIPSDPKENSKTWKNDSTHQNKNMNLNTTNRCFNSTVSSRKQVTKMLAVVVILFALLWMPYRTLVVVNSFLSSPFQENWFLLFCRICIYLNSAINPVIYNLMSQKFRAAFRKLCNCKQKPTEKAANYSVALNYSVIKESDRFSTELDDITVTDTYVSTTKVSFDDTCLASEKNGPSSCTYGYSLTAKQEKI
Assay: NVS_GPCR_rTRH: NovaScreen (NVS) G Protein-Coupled Receptor Assay for rat Thyrotropin Releasing Hormone Receptor (TRH) (AID 2283329);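 also: hit means lower bound tracer signal versus DMSO baseline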
Procedure, shortened: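 Cell-free radioligand binding on rat forebrain membranes; bound tracer measured by filter-based scintillation counting 4 hours after dosing. Loss of signal versus DMSO baseline indicates displacement; primary screen at 25 uM in duplicate, actives then run in concentration series.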

Structure (SMILES) | outcome | AC50
CCNC(=O)NC(=O)C(C#N)=NOC | inactive | 
CCOP(=S)(OCC)Oc1nc(Cl)n(C(C)C)n1 | inactive | 
CC(C)C1(C)N=C(c2ncccc2C(=O)O)NC1=O (configuration not stated) | inactive | 
CCCCC(O)(Cn1cncn1)c1ccc(Cl)cc1Cl (configuration not stated) | inactive | 
Nc1cnn(-c2ccccc2)c(=O)c1Cl | inactive | 
Cc1cnc(C2=NC(C)(C(C)C)C(=O)N2)c(C(=O)O)c1 (configuration not stated) | inactive | 
COC(=O)c1c(C(F)F)nc(C(F)(F)F)c(C2=NCCS2)c1CC(C)C |  | 25 µM (active)
CCOc1nc(F)cc2nc(S(=O)(=O)Nc3c(Cl)cccc3Cl)nn12 | inactive | 
CC1(C)CON(Cc2ccccc2Cl)C1=O | inactive | 
Nc1c(Cl)c(Cl)nc(C(=O)O)c1Cl | inactive | 

Reference: PubChem BioAssay (EPA / NIEHS)
